Reference: PubChem BioAssay (NCI)
Compounds without any hit were thinned out: in the full panel of roughly 83,000, 20% have a hit.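 Activity criterion: percent growth below 10, measured after cells in 96-well plates were exposed to a single compound concentration for 48 hours.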 A number with no mark means an inactive call. Activity calls are given as the source filed them.

Columns and labels:
Assay in all cases: NCI-60 one-dose screen, 48 h (100 = growth as untreated, 0 = no growth, -100 = all killed)
Details in all cases: 10 µM unless noted
SR leukemia = test system: SR leukemia
RPMI-8226 leukemia = test system: RPMI-8226 leukemia
OVCAR-8 ovarian = test system: OVCAR-8 ovarian
OVCAR-5 ovarian = test system: OVCAR-5 ovarian
OVCAR-4 ovarian = test system: OVCAR-4 ovarian
SK-OV-3 ovarian = test system: SK-OV-3 ovarian
IGROV1 ovarian = test system: IGROV1 ovarian
HS 578T breast = test system: HS 578T breast
NCI/ADR-RES ovarian = test system: NCI/ADR-RES ovarian

| Structure (SMILES) | growth (SR leukemia) | growth (RPMI-8226 leukemia) | growth (OVCAR-8 ovarian) | growth (OVCAR-5 ovarian) | growth (OVCAR-4 ovarian) | growth (SK-OV-3 ovarian) | growth (IGROV1 ovarian) | growth (HS 578T breast) | growth (NCI/ADR-RES ovarian) |
| --- | --- | --- | --- | --- | --- | --- | --- | --- | --- |
| CCCCCCNC(=O)Oc1ccc(/C(=C(/C)c2ccc(Cl)cc2)c2ccc(OCCN3CCCCCC3)cc2)cc1 | 2.59% (active) | 64.3% | 78.2% | 83% | 61% | 96% | 68.4% | 63.8% | 79.4% |
| C#Cc1nc(C(=O)NCCCCCCC(=O)NO)cs1 | 0.171% (active) | -10.1% (active) | 15.8% | 10.2% | 25.8% | 29.2% | -72.6% (active) | -3.14% (active) | 2.01% (active) |
| Nc1cc(C(=O)N/N=C\c2ccc(OC(F)F)c(OC3CCCC3)c2)nn1CC(O)c1ccccc1 (stereo not drawn) | 88.1% | 87.5% | 96.9% | 108% | 91.4% | 105% | 108% | 109% | 109% |
| Clc1ccc2c(N/N=C/c3c[nH]c4ccccc34)ccnc2c1 | 2.13% (active) | -25% (active) | -68% (active) | -83.9% (active) | -61.2% (active) | -85.6% (active) | -87.2% (active) | -47% (active) | -71.8% (active) |
| CC(C)(C)c1cc(NC(=O)Nc2ccc(-c3cn4c5c(sc4n3)CCc3cn(CCCN4CCCCC4)cc3-5)cc2)no1 | -14% (active) | -19.5% (active) | -52% (active) | -32.4% (active) | -78.4% (active) | 97% | -78.5% (active) | 38.4% | -43% (active) |
| Cc1ncn(-c2ccc(/C=N/Nc3ccnc4cc(Cl)ccc34)cc2)c1C | -21.3% (active) | -27.2% (active) | -57.5% (active) | 102% | -68.3% (active) | 102% | 61.7% | -16.1% (active) | 8.02% (active) |
| C/C(=N/N)c1nnn(-c2ccc(Br)cc2)c1C | 96% | 105% | 102% | 93.2% | 110% | 109% | 95.1% | 102% | 104% |
| Cc1c(C(=O)/C=C/c2ccc(Cl)cc2)nnn1-c1ccc2oc(=O)ccc2c1 | 91% | 54.2% | 99.4% | 97.9% | 105% | 106% | 102% | 109% | 88.4% |
| Cc1ccsc1[C@H]1c2[nH]c3ccccc3c2C[C@H]2C(=O)N(CCCCCCC(=O)NO)CC(=O)N12 | 42% | 58.8% | 79.2% | 73.7% | 106% | 105% | 87.4% | 85.4% | 95.9% |
| CCCc1[nH]c(-c2cc(N)ccc2Cl)c2c1C(=O)CCCC2 | 85.8% | 89.7% | 96.4% | 94.7% | 95.9% | 103% | 91.6% | 89.9% | 95.2% |
| C#C[C@]1(O)CC[C@H]2[C@@H]3CC=C4c5sc(N6CCN(C)CC6)nc5CC[C@]4(C)[C@H]3CC[C@@]21C | 4.08% (active) | -13.3% (active) | 74.2% | 69.5% | 75.6% | 54% | 63.2% | 59.8% | 36.8% |
| C=C(C)[C@@H]1CC[C@]2(COP(=O)(OCC)OCC)CC[C@]3(C)[C@H](CC[C@@H]4[C@@]5(C)CC[C@H](OP(=O)(OCC)OCC)C(C)(C)[C@@H]5CC[C@]43C)[C@@H]12 | 30.2% | -18.1% (active) | 40.5% | 84.3% | 65.5% | 77.2% | 74.5% | 74.7% | 31.8% |
| C#CCOc1ccc(/C=N/Nc2nc(-c3ccc(OC)cc3)cs2)cc1 | 47% | 53.3% | 84.9% | 104% | 53.1% | 99.6% | 96.6% | 94% | 89.6% |
| CCNC(=O)Oc1ccc(/C(=C(/C)c2ccc(OC)cc2)c2ccc(OCCN3CCCCCC3)cc2)cc1 | -20.7% (active) | 12.1% | 68.4% | 72.7% | 62.7% | 79% | 65.4% | 16.2% | 59.4% |
| O=C(CCCCCCNC(=O)c1csc(Br)n1)NO | 23.9% | 2.81% (active) | 23.5% | 20.2% | 69.6% | 56.3% | 36.4% | 58.3% | 9.08% (active) |
| CCc1cc2c(cc1Cl)nc1c(=O)[nH]c(=O)nc-1n2CCOCC(C)C | 22.7% | 66.6% | 59.2% | 120% | 44.1% | 111% | 58.6% | 98.2% | 74.1% |
| CCOC(=O)Nc1ccc2c(ccn2C(=O)c2cccc(F)c2)c1 | 16.8% | 24.6% | 43.9% | 60.5% | 68.8% | 55.3% | 45.4% | 39.1% | 19.8% |
| COc1cccc2c1C=CC1(O2)Oc2cccc(OC)c2C=C1C (stereo not drawn) | 12.8% | 18.9% | 23.5% | 29.6% | 85.3% | 65.5% | 27.9% | 20.8% | 4.87% (active) |
| O=S(=O)(Oc1ccc(-c2cn3ccoc3n2)cc1)C1CCCCC1 | 85.6% | 93.3% | 100% | 102% | 107% | 102% | 108% | 102% | 97.8% |
| O=C(N/N=C\c1ccc([N+](=O)[O-])cc1)c1ccc2nc(-c3ccc(Br)cc3)[nH]c2c1 | -3.17% (active) | 6.03% (active) | 13.5% | 44.8% | 21.3% | 45% | 18% | 23.2% | 71.4% |
| C#CCOc1ccc(-c2csc(NC(=O)C=C)n2)cc1NS(=O)(=O)c1cccc2c(N(C)C)cccc12 | 8.34% (active) | -9.93% (active) | 23.2% | 81.1% | 63.2% | 118% | 32.3% | 79.2% | 27.5% |
| CCOC(=O)c1cccnc1Nc1ccc(NC(=O)Nc2ccc(Cl)c(C(F)(F)F)c2)cc1 | 54% | 16% | 39.3% | 85.7% | 42.8% | 70.1% | 29.9% | 84.5% | 35.3% |
| CSc1ccc(/C(=N/N=C(N)N)c2ccc(Cl)cc2)cc1 | -15.7% (active) | 6.98% (active) | -18.4% (active) | 11.4% | 57% | 24.7% | 4.76% (active) | 4% (active) | -3.46% (active) |
| C#Cc1nc(/C=C/CCCCCCC(=O)NO)cs1 | -39.9% (active) | -12.7% (active) | 31.8% | 59.3% | 47.2% | 88.8% | -80.3% (active) | 80% | 24.9% |
| CCc1cc2c(cc1Cl)nc1c(=O)[nH]c(=O)nc-1n2CCOCC(C)(C)C | 35.8% | 68.5% | 72.2% | 119% | 52.5% | 110% | 60.3% | 101% | 79.2% |
| CC(=O)N1N=C(c2cc3ccccc3oc2=O)CC1c1cn(-c2ccccc2)nc1-c1ccc(C)cc1 (stereo not drawn) | 101% | 102% | 97.3% | 94.1% | 94.4% | 95.2% | 108% | 93.7% | 96.1% |
| CC[C@]12C=CCN3CC[C@@]4(c5ccc(OC)cc5N(C)[C@H]4[C@@](O)(C(=O)OC)[C@@H]1OC(=O)CCN1CCc4ccccc4C1)[C@@H]32 | 82.2% | 78.4% | 94.9% | 96.3% | 91.2% | 103% | 81.5% | 92% | 80.5% |
